# Data as given in the supplement of paper PMC7866885, “A novel bicyclic 2,4-diaminopyrimidine inhibitor of Streptococcus suis dihydrofolate reductase” (PeerJ, 2021).
# ± gives the standard deviation.
# Test system: Streptococcus suis P1/7
# Experiment: percent growth relative to DMSO control; higher = less growth inhibition
# Conditions: 10 µM; incubation time 18 h
# Protocol: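 CLSI broth microdilution: 5x10^4 CFU of Streptococcus suis (strain P1/7 or HE06) incubated with 10 µM Pathogen Box compound in cation-adjusted Mueller Hinton broth, 37 °C, 5% CO2, 18 h. Growth read as OD600 and expressed as percent of the DMSO-treated control (100%); mean ± SD of three independent experiments.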
row,SMILES,percent growth [%]
1,Cc1cc2nc(NC(=O)C(C)(C)C)nc(Cl)c2n1Cc1ccc(Cl)cc1,109 ± 58
2,CC(c1cc(Cl)cc(Cl)c1)N(C)c1ncc2c(N)nc(N)nc2n1 (stereo not given),57.6 ± 42
3,Cc1cc(Cl)ccc1NC(=O)CCc1ccc(S(=O)(=O)NCC(C)C)cc1,95.4 ± 17
4,Cc1cc(NCCc2ccccc2)nc(NC(=N)Nc2ccc(Cl)cc2)n1,74.4 ± 13
5,O=C1N(Cc2cc3ccccc3s2)CC2CN(Cc3ccccc3)CCN12 (stereo not given),83.1 ± 18
6,O=C(N[C@H](Cc1ccccc1)C(=O)Nc1ccccc1N1CCOCC1)c1cccs1,85.8 ± 16
7,Cc1cc(NC(=O)c2ccc(S(=O)(=O)N(Cc3ccccc3)C(C)C)cc2)no1,71.6 ± 30
8,O=C(CCC1CCCCC1)Nc1cccc(-c2nnc(-c3ccco3)o2)c1,111 ± 46
9,Clc1ccc(CN2CCN(C3=NCCN3)CC2)cc1Cl,72.2 ± 28
10,Cc1[nH]c2cc(F)cc(F)c2c(=O)c1-c1ccc(Oc2ccc(OC(F)(F)F)cc2)cc1,88.9 ± 18
11,Nc1ccc2ncnc(Nc3ccc(OCc4cccc(F)c4)c(Cl)c3)c2c1,81.2 ± 18
12,c1ccc(Oc2ccc(-c3cncc(-c4ccc5[nH]ccc5c4)n3)cc2)cc1,83.7 ± 20
13,O=C(Nc1cccc(-c2ccc(NCCCN3CCCC3)nc2)c1)c1ccccc1,72.5 ± 24
14,Cc1nn2c(O)c3c(nc2c1-c1ccc(F)cc1)CCCC3,45.5 ± 21
15,CC(C)(C)OC(=O)N1CCN(c2cc(-c3ccc(Oc4ccccc4)cc3)n[nH]2)CC1,28.7 ± 42
16,COc1ccc(-c2cnc3ccc(NCc4ccc(S(N)(=O)=O)cc4)nn23)cn1,89.2 ± 15
17,CC(=O)NCC1CN(c2ccc(-c3ccc(CNCc4cn[nH]n4)cc3)c(F)c2)C(=O)O1 (stereo not given),0.637 ± 0.99
18,CC(C(=O)Nc1ccc2oc(-c3ccncc3)nc2c1)c1ccccc1 (stereo not given),95.8 ± 45
19,O=C(NCc1ccco1)N1CCN(Cc2ccc(Cl)s2)CC1,91.1 ± 21
20,Nc1ncc(-c2ccc(C(F)(F)F)nc2)cc1-c1ccc(C(F)(F)F)nc1,101 ± 35

row,SMILES,percent growth [%]
1,Cc1ccc2cc(C3NC(=O)c4ccccc4N3)c(Cl)nc2c1 (stereo not given),116 ± 46
2,Cc1cc(C)n(-c2ccc(NC(=O)C3CCN(Cc4cnc(C)s4)CC3)cc2)n1,65.6 ± 19
3,Nc1ncnc2c1c(-c1cnc3ccccc3c1)nn2CC1CCNCC1,102 ± 20
4,O=C(NCc1cc(Cl)cc(Cl)c1)c1c(C(F)(F)F)nc2ccccn12,60.6 ± 20
5,O=C(NCCN1CCCC1)c1cc(NCCN2CCOCC2)nc2ccc(Cl)cc12,83.1 ± 11
6,c1ccc(-c2cc(N3CCCCC3)c3ccccc3n2)nc1,0.354 ± 0.61
7,CC1CCCN(C(=O)C(C)Nc2cc(Cl)ccc2N2CCOCC2)C1 (stereo not given),94.4 ± 32
8,CN1CCN(c2cc(-c3ccc(F)cc3)nc(-c3ccncc3)n2)CC1,89.1 ± 28
9,Oc1c(I)cc(I)c2cccnc12,-0.0569 ± 0.099
10,CCCn1nnc(NC(=O)COc2ccc(C3CCCCC3)cc2)n1,85.9 ± 12
11,CC(C)(C)c1cnc(NC(=O)c2ccccc2O)s1,1.61 ± 1.4
12,CCC(NC(=O)c1ccccc1NC(=O)c1ccc(C)cc1)C(=O)OC (stereo not given),78.1 ± 18
13,NC(CC(=O)c1ccc(Cl)cc1Cl)C(Cl)(Cl)Cl (stereo not given),23.2 ± 36
14,COC(=O)Nc1nc2cc(C(=O)c3ccccc3)ccc2[nH]1,74.9 ± 28
15,FC(F)(F)c1nnc2ccc(Cl)nn12,85 ± 18
16,COc1ccc2nc(C)cc(OCC(=O)Nc3ccccc3OC)c2c1,67.6 ± 16
17,Cc1cc(OCC(=O)NCc2ccccc2)c2cc(Br)ccc2n1,176 ± 160
18,c1ccc(-c2[nH]c3ccccc3c2C(c2ccccn2)N2CCCC2)cc1 (stereo not given),108 ± 23
19,COc1cc(C2=NCCN2)ccc1-n1cc(-c2cccc(C3=NCCN3)c2)nn1,63.4 ± 23
20,CCCn1c(CNc2ccccc2O)nc2ccccc21,82.1 ± 38
